# Measured values taken from paper PMC11006913.
# Residue numbers refer to the chain shown, from its start.
# Legend:
# Experiment in all cases: PBM; 200 nM protein, PBS
# Conditions in all cases: dsDNA, one strand shown
# HOXB4 [1] = target: HOXB4 (Homo sapiens, UniProt P17483 148-234)
# HOXC9 [2] = target: HOXC9 (Homo sapiens, UniProt P31274 178-260, K195R)
# HOXB4 [3] = target: HOXB4 (Homo sapiens, UniProt P17483 148-234, V174I)
# HOXC9 [4] = target: HOXC9 (Homo sapiens, UniProt P31274 178-260)
# HOXC9 [5] = target: HOXC9 (Homo sapiens, UniProt P31274 178-260, R193K)
# HOXC9 [6] = target: HOXC9 (Homo sapiens, UniProt P31274 178-260, R222W)
# HOXA4 [7] = target: HOXA4 (Homo sapiens, UniProt Q00056 201-287, W262R)
# HOXA2 [8] = target: HOXA2 (Homo sapiens, UniProt O43364 129-215, R185T)
# HOXA4 [9] = target: HOXA4 (Homo sapiens, UniProt Q00056 201-287, R217L)
# HOXA2 [10] = target: HOXA2 (Homo sapiens, UniProt O43364 129-215, R185K)
# HOXA4 [11] = target: HOXA4 (Homo sapiens, UniProt Q00056 201-287)
# HOXA2 [12] = target: HOXA2 (Homo sapiens, UniProt O43364 129-215, Y150S)
# HOXA4 [13] = target: HOXA4 (Homo sapiens, UniProt Q00056 201-287, W262F)
# HOXA2 [14] = target: HOXA2 (Homo sapiens, UniProt O43364 129-215)
# ALX1 [15] = target: ALX1 (Homo sapiens, UniProt Q15699 118-204, L144V)
# ALX1 [16] = target: ALX1 (Homo sapiens, UniProt Q15699 118-204, L144R)
# ALX1 [17] = target: ALX1 (Homo sapiens, UniProt Q15699 118-204)
# PAX4 [18] = target: T1, PAX4 (Homo sapiens, UniProt O43316 9-242, R200K)
# T1 sequence: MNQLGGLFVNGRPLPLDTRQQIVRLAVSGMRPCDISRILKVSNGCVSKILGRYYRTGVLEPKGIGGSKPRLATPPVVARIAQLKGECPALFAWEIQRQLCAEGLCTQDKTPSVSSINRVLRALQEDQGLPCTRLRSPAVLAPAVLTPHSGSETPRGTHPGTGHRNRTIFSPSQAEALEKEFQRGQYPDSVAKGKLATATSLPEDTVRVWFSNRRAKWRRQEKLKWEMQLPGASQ
# PAX4 [19] = target: T2, PAX4 (Homo sapiens, UniProt O43316 9-242)
# T2 sequence: T1 sequence with K192R
# MSX2 [20] = target: MSX2 (Homo sapiens, UniProt P35548 130-214, R199I)
# PAX4 [21] = target: T3, PAX4 (Homo sapiens, UniProt O43316 9-242, R200Q)
# T3 sequence: T1 sequence with K192Q
# PAX4 [22] = target: T4, PAX4 (Homo sapiens, UniProt O43316 9-242, F177V)
# T4 sequence: T1 sequence with F169V, K192R
# MSX2 [23] = target: MSX2 (Homo sapiens, UniProt P35548 130-214)
# PAX4 [24] = target: T5, PAX4 (Homo sapiens, UniProt O43316 9-242, F177Y)
# T5 sequence: T1 sequence with F169Y, K192R
# MSX2 [25] = target: MSX2 (Homo sapiens, UniProt P35548 130-214, F161Y)
# PAX4 [26] = target: T6, PAX4 (Homo sapiens, UniProt O43316 9-242, R227W)
# T6 sequence: T1 sequence with K192R, R219W
# VAX1 [27] = target: VAX1 (Homo sapiens, UniProt Q5SQQ9 86-172)
# VAX1 [28] = target: VAX1 (Homo sapiens, UniProt Q5SQQ9 86-172, T142I)
# VAX1 [29] = target: VAX1 (Homo sapiens, UniProt Q5SQQ9 86-172, K157R)
# HOXA7 [30] = target: HOXA7 (Homo sapiens, UniProt P31268 116-202)
# HOXB6 [31] = target: HOXB6 (Homo sapiens, UniProt P17509 132-218, K202E)
# HOXA7 [32] = target: HOXA7 (Homo sapiens, UniProt P31268 116-202, W177C)
# HOXB6 [33] = target: HOXB6 (Homo sapiens, UniProt P17509 132-218)
# Chain of HOXB6 (Homo sapiens, UniProt P17509 132-218) (P17509 132-218): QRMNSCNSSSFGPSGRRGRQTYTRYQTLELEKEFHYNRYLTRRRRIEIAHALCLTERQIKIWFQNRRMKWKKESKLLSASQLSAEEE
# Chain of ALX1 (Homo sapiens, UniProt Q15699 118-204) (Q15699 118-204): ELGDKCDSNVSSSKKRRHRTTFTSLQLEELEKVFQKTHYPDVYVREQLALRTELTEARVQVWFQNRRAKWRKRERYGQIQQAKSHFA
# Chain of HOXA4 (Homo sapiens, UniProt Q00056 201-287) (Q00056 201-287): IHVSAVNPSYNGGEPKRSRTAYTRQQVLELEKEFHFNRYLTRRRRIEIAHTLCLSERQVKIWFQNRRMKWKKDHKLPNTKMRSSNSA
# Chain of HOXB4 (Homo sapiens, UniProt P17483 148-234, V174I) (P17483 148-234 V174I): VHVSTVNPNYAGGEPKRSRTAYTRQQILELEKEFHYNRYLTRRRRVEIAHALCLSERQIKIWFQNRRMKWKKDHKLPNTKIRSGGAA
# Chain of HOXB4 (Homo sapiens, UniProt P17483 148-234) (P17483 148-234): as the sequence (P17483 148-234 V174I) above, with I27V counted along it
# Chain of HOXA4 (Homo sapiens, UniProt Q00056 201-287, R217L) (Q00056 201-287 R217L): as the sequence (Q00056 201-287) above, with R17L counted along it
# Chain of HOXA4 (Homo sapiens, UniProt Q00056 201-287, W262F) (Q00056 201-287 W262F): as the sequence (Q00056 201-287) above, with W62F counted along it
# Chain of ALX1 (Homo sapiens, UniProt Q15699 118-204, L144V) (Q15699 118-204 L144V): as the sequence (Q15699 118-204) above, with L27V counted along it
# Chain of HOXA4 (Homo sapiens, UniProt Q00056 201-287, W262R) (Q00056 201-287 W262R): as the sequence (Q00056 201-287) above, with W62R counted along it
# Chain of ALX1 (Homo sapiens, UniProt Q15699 118-204, L144R) (Q15699 118-204 L144R): as the sequence (Q15699 118-204) above, with L27R counted along it
# Chain of HOXA2 (Homo sapiens, UniProt O43364 129-215, Y150S) (O43364 129-215 Y150S): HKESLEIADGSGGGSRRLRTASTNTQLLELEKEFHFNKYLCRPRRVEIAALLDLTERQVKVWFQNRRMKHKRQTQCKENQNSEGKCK
# Chain of HOXA2 (Homo sapiens, UniProt O43364 129-215, R185K) (O43364 129-215 R185K): as the sequence (O43364 129-215 Y150S) above, with S22Y, R57K counted along it
# Chain of HOXA2 (Homo sapiens, UniProt O43364 129-215, R185T) (O43364 129-215 R185T): as the sequence (O43364 129-215 Y150S) above, with S22Y, R57T counted along it
# Chain of HOXA2 (Homo sapiens, UniProt O43364 129-215) (O43364 129-215): as the sequence (O43364 129-215 Y150S) above, with S22Y counted along it
# Chain of HOXC9 (Homo sapiens, UniProt P31274 178-260, R222W) (P31274 178-260 R222W): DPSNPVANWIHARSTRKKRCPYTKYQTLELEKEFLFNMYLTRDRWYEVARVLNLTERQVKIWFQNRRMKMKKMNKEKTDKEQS
# Chain of HOXC9 (Homo sapiens, UniProt P31274 178-260, K195R) (P31274 178-260 K195R): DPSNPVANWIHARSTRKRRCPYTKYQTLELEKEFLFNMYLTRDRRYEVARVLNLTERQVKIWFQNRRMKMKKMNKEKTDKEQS
# Chain of MSX2 (Homo sapiens, UniProt P35548 130-214, F161Y) (P35548 130-214 F161Y): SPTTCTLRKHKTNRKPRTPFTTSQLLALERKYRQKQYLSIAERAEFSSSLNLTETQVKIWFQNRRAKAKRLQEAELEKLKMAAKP
# Chain of VAX1 (Homo sapiens, UniProt Q5SQQ9 86-172) (Q5SQQ9 86-172): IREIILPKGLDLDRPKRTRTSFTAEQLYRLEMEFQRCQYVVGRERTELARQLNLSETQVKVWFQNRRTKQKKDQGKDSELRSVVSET
# Chain of VAX1 (Homo sapiens, UniProt Q5SQQ9 86-172, K157R) (Q5SQQ9 86-172 K157R): as the sequence (Q5SQQ9 86-172) above, with K72R counted along it
# Chain of MSX2 (Homo sapiens, UniProt P35548 130-214) (P35548 130-214): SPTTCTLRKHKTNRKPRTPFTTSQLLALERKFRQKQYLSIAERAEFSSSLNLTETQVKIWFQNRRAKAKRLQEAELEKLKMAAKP
# Chain of HOXC9 (Homo sapiens, UniProt P31274 178-260, R193K) (P31274 178-260 R193K): as the sequence (P31274 178-260 R222W) above, with R16K, W45R counted along it
# Chain of HOXA7 (Homo sapiens, UniProt P31268 116-202, W177C) (P31268 116-202 W177C): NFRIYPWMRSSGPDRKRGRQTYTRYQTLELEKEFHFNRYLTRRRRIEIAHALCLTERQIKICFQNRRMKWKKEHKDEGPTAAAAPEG
# Chain of HOXC9 (Homo sapiens, UniProt P31274 178-260) (P31274 178-260): as the sequence (P31274 178-260 R222W) above, with W45R counted along it
# Chain of MSX2 (Homo sapiens, UniProt P35548 130-214, R199I) (P35548 130-214 R199I): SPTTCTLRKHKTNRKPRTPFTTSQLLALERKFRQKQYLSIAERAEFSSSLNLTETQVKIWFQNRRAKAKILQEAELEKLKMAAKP
# Chain of HOXB6 (Homo sapiens, UniProt P17509 132-218, K202E) (P17509 132-218 K202E): as the sequence (P17509 132-218) above, with K71E counted along it
# Chain of HOXA7 (Homo sapiens, UniProt P31268 116-202) (P31268 116-202): as the sequence (P31268 116-202 W177C) above, with C62W counted along it
# Chain of VAX1 (Homo sapiens, UniProt Q5SQQ9 86-172, T142I) (Q5SQQ9 86-172 T142I): as the sequence (Q5SQQ9 86-172) above, with T57I counted along it
sequence,measurement,setting,value
CGTGGCGC,binding signal,HOXB4 [1],"7.6 upbm affinity estimate (log intensity, higher = more binding, comparable within an allelic series)"
same,binding signal,HOXC9 [2],"9.49 upbm affinity estimate (log intensity, higher = more binding, comparable within an allelic series)"
same,binding signal,HOXB4 [3],"7.68 upbm affinity estimate (log intensity, higher = more binding, comparable within an allelic series)"
same,binding signal,HOXC9 [4],"9.5 upbm affinity estimate (log intensity, higher = more binding, comparable within an allelic series)"
same,binding signal,HOXC9 [5],"9.45 upbm affinity estimate (log intensity, higher = more binding, comparable within an allelic series)"
same,binding signal,HOXC9 [6],"9.81 upbm affinity estimate (log intensity, higher = more binding, comparable within an allelic series)"
CATAATGA,binding signal,HOXB4 [1],"13 upbm affinity estimate (log intensity, higher = more binding, comparable within an allelic series)"
same,binding signal,HOXA4 [7],"10.6 upbm affinity estimate (log intensity, higher = more binding, comparable within an allelic series)"
same,binding signal,HOXA2 [8],"12 upbm affinity estimate (log intensity, higher = more binding, comparable within an allelic series)"
same,binding signal,HOXA4 [9],"11.9 upbm affinity estimate (log intensity, higher = more binding, comparable within an allelic series)"
same,binding signal,HOXB4 [3],"13.5 upbm affinity estimate (log intensity, higher = more binding, comparable within an allelic series)"
same,binding signal,HOXA2 [10],"13.1 upbm affinity estimate (log intensity, higher = more binding, comparable within an allelic series)"
same,binding signal,HOXA4 [11],"13.6 upbm affinity estimate (log intensity, higher = more binding, comparable within an allelic series)"
same,binding signal,HOXA2 [12],"11 upbm affinity estimate (log intensity, higher = more binding, comparable within an allelic series)"
same,binding signal,HOXA4 [13],"11.3 upbm affinity estimate (log intensity, higher = more binding, comparable within an allelic series)"
same,binding signal,HOXA2 [14],"12.1 upbm affinity estimate (log intensity, higher = more binding, comparable within an allelic series)"
GGCCCCCA,binding signal,HOXB4 [1],"7.76 upbm affinity estimate (log intensity, higher = more binding, comparable within an allelic series)"
same,binding signal,HOXA4 [7],"9.68 upbm affinity estimate (log intensity, higher = more binding, comparable within an allelic series)"
same,binding signal,HOXA4 [9],"9.68 upbm affinity estimate (log intensity, higher = more binding, comparable within an allelic series)"
same,binding signal,HOXB4 [3],"7.77 upbm affinity estimate (log intensity, higher = more binding, comparable within an allelic series)"
same,binding signal,ALX1 [15],"6.64 upbm affinity estimate (log intensity, higher = more binding, comparable within an allelic series)"
same,binding signal,ALX1 [16],"6.56 upbm affinity estimate (log intensity, higher = more binding, comparable within an allelic series)"
same,binding signal,HOXA4 [11],"9.71 upbm affinity estimate (log intensity, higher = more binding, comparable within an allelic series)"
same,binding signal,ALX1 [17],"6.65 upbm affinity estimate (log intensity, higher = more binding, comparable within an allelic series)"
same,binding signal,HOXA4 [13],"9.82 upbm affinity estimate (log intensity, higher = more binding, comparable within an allelic series)"
CGGGCTTC,binding signal,HOXB4 [1],"7.22 upbm affinity estimate (log intensity, higher = more binding, comparable within an allelic series)"
same,binding signal,HOXA4 [7],"9.75 upbm affinity estimate (log intensity, higher = more binding, comparable within an allelic series)"
same,binding signal,PAX4 [18],"9.13 upbm affinity estimate (log intensity, higher = more binding, comparable within an allelic series)"
same,binding signal,PAX4 [19],"8.97 upbm affinity estimate (log intensity, higher = more binding, comparable within an allelic series)"
same,binding signal,HOXA4 [9],"9.66 upbm affinity estimate (log intensity, higher = more binding, comparable within an allelic series)"
same,binding signal,HOXB4 [3],"7.19 upbm affinity estimate (log intensity, higher = more binding, comparable within an allelic series)"
same,binding signal,MSX2 [20],"9.39 upbm affinity estimate (log intensity, higher = more binding, comparable within an allelic series)"
same,binding signal,PAX4 [21],"9.21 upbm affinity estimate (log intensity, higher = more binding, comparable within an allelic series)"
same,binding signal,PAX4 [22],"9.17 upbm affinity estimate (log intensity, higher = more binding, comparable within an allelic series)"
same,binding signal,HOXA4 [11],"9.6 upbm affinity estimate (log intensity, higher = more binding, comparable within an allelic series)"
same,binding signal,MSX2 [23],"9.32 upbm affinity estimate (log intensity, higher = more binding, comparable within an allelic series)"
same,binding signal,PAX4 [24],"9.09 upbm affinity estimate (log intensity, higher = more binding, comparable within an allelic series)"
same,binding signal,MSX2 [25],"9.35 upbm affinity estimate (log intensity, higher = more binding, comparable within an allelic series)"
same,binding signal,PAX4 [26],"9.24 upbm affinity estimate (log intensity, higher = more binding, comparable within an allelic series)"
same,binding signal,HOXA4 [13],"9.77 upbm affinity estimate (log intensity, higher = more binding, comparable within an allelic series)"
TTAATGAA,binding signal,HOXB4 [1],"13 upbm affinity estimate (log intensity, higher = more binding, comparable within an allelic series)"
same,binding signal,HOXA4 [7],"10.7 upbm affinity estimate (log intensity, higher = more binding, comparable within an allelic series)"
same,binding signal,HOXA2 [8],"12 upbm affinity estimate (log intensity, higher = more binding, comparable within an allelic series)"
same,binding signal,HOXA4 [9],"12.2 upbm affinity estimate (log intensity, higher = more binding, comparable within an allelic series)"
same,binding signal,HOXB4 [3],"13.7 upbm affinity estimate (log intensity, higher = more binding, comparable within an allelic series)"
same,binding signal,ALX1 [15],"11 upbm affinity estimate (log intensity, higher = more binding, comparable within an allelic series)"
same,binding signal,HOXA2 [10],"12.9 upbm affinity estimate (log intensity, higher = more binding, comparable within an allelic series)"
same,binding signal,ALX1 [16],"10.7 upbm affinity estimate (log intensity, higher = more binding, comparable within an allelic series)"
same,binding signal,HOXA4 [11],"13.8 upbm affinity estimate (log intensity, higher = more binding, comparable within an allelic series)"
same,binding signal,VAX1 [27],"12.7 upbm affinity estimate (log intensity, higher = more binding, comparable within an allelic series)"
same,binding signal,VAX1 [28],"12.4 upbm affinity estimate (log intensity, higher = more binding, comparable within an allelic series)"
same,binding signal,HOXA2 [12],"10.8 upbm affinity estimate (log intensity, higher = more binding, comparable within an allelic series)"
same,binding signal,ALX1 [17],"11.5 upbm affinity estimate (log intensity, higher = more binding, comparable within an allelic series)"
same,binding signal,HOXA4 [13],"11.8 upbm affinity estimate (log intensity, higher = more binding, comparable within an allelic series)"
same,binding signal,HOXA2 [14],"12.1 upbm affinity estimate (log intensity, higher = more binding, comparable within an allelic series)"
same,binding signal,VAX1 [29],"12.4 upbm affinity estimate (log intensity, higher = more binding, comparable within an allelic series)"
GTGGGGGA,binding signal,HOXB4 [1],"7.95 upbm affinity estimate (log intensity, higher = more binding, comparable within an allelic series)"
same,binding signal,HOXA7 [30],"8.47 upbm affinity estimate (log intensity, higher = more binding, comparable within an allelic series)"
same,binding signal,PAX4 [18],"9.34 upbm affinity estimate (log intensity, higher = more binding, comparable within an allelic series)"
same,binding signal,PAX4 [19],"9.25 upbm affinity estimate (log intensity, higher = more binding, comparable within an allelic series)"
same,binding signal,HOXB6 [31],"9.05 upbm affinity estimate (log intensity, higher = more binding, comparable within an allelic series)"
same,binding signal,HOXB4 [3],"7.59 upbm affinity estimate (log intensity, higher = more binding, comparable within an allelic series)"
same,binding signal,ALX1 [15],"6.51 upbm affinity estimate (log intensity, higher = more binding, comparable within an allelic series)"
same,binding signal,PAX4 [21],"9.37 upbm affinity estimate (log intensity, higher = more binding, comparable within an allelic series)"
same,binding signal,ALX1 [16],"6.24 upbm affinity estimate (log intensity, higher = more binding, comparable within an allelic series)"
same,binding signal,PAX4 [22],"9.35 upbm affinity estimate (log intensity, higher = more binding, comparable within an allelic series)"
same,binding signal,PAX4 [24],"9.43 upbm affinity estimate (log intensity, higher = more binding, comparable within an allelic series)"
same,binding signal,PAX4 [26],"9.48 upbm affinity estimate (log intensity, higher = more binding, comparable within an allelic series)"
same,binding signal,HOXA7 [32],"8.55 upbm affinity estimate (log intensity, higher = more binding, comparable within an allelic series)"
same,binding signal,ALX1 [17],"6.29 upbm affinity estimate (log intensity, higher = more binding, comparable within an allelic series)"
same,binding signal,HOXB6 [33],"9.14 upbm affinity estimate (log intensity, higher = more binding, comparable within an allelic series)"
